Test [1] in a line: NCI Yeast Anticancer Drug Screen. Data for the rad50 strain (AID 155).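 Note: 0% = growth of vehicle-only cultures of the same strain.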 Conditions: S. cerevisiae rad50 strain growth inhibition, active compounds read high. The procedure, abridged:
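Readout: growth inhibition relative to vehicle-treated cultures. Compound exposure was carried out in a genetically defined yeast strain deficient in DNA damage repair.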

Test [2] in a line: NCI Yeast Anticancer Drug Screen. Data for the mec2-1 strain (AID 157). The note with it: S. cerevisiae mec2-1 strain, active compounds read high. The procedure, abridged:
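Readout is yeast growth inhibition, normalised to vehicle-treated controls, in the mec2-1 strain exposed to compound.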

Test [3] can be described thus: NCI Yeast Anticancer Drug Screen. Data for the sgs1 mgt1 strain (AID 161).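 Note: 0% = growth of cultures given vehicle only.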 Conditions: S. cerevisiae sgs1 mgt1 strain, active compounds read high. The procedure, abridged:
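Yeast cells carrying a defined DNA-repair defect were exposed to test compounds. Growth inhibition was measured relative to vehicle-treated controls.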

Test [4] in a line: NCI Yeast Anticancer Drug Screen. Data for the cln2 rad14 strain (AID 165).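 Note: 0% = growth equal to vehicle treated cultures.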 Conditions: S. cerevisiae cln2 rad14 strain, active compounds read high. The procedure, abridged:
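Relative to vehicle controls, growth inhibition of compound-treated cln2 rad14 yeast was recorded.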

Test [5] can be described thus: NCI Yeast Anticancer Drug Screen. Data for the bub3 strain (AID 167). The note with it: S. cerevisiae bub3 mutant strain, active compounds read high. The procedure, abridged: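 Readout: yeast growth inhibition, expressed relative to vehicle-only wells. The test organism is a mutant strain from a panel with lesions in DNA repair or checkpoint genes.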
A short description of test [6]: NCI Yeast Anticancer Drug Screen. Data for the mlh1 rad18 strain (AID 175). The note with it: S. cerevisiae mlh1 rad18 strain growth inhibition, active compounds read high. The procedure, abridged:
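Test agents were incubated with a yeast strain of defined genotype (DNA damage repair defect). Inhibition of growth was derived by comparison with vehicle-exposed cultures.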

The mark [7] stands for this setting: at 5.0 µM (retest, dose inferred, filed as 0.5).
Setting [8] is: at 50.0 µM (retest, dose inferred, filed as 5.0).

The values below come from PubChem BioAssay (NCI).

About 79,000 compounds went through this panel and 15% of them were active in at least one assay; those are over-represented in the sample as a whole. Values without a mark were called inactive. Active and inactive are the calls of the source. Cut-off read from the data, not from the text of the source: active = growth inhibition above about 70%; inactive = the rest.

Turning to `O=C(C#CC(=O)[O][Sn]([c]1ccccc1)([c]1ccccc1)[c]1ccccc1)[O][Sn]([c]1ccccc1)([c]1ccccc1)[c]1ccccc1`, the growth inhibition in test [1] (setting [7]) is 99% (active); in test [1] (setting [8]), 99% (active); in test [1] (at 50.0 µM), 99.1% (active); in test [2] (setting [7]), 100% (active); in test [2] (setting [8]), 99% (active); in test [2] (at 50.0 µM), 99.5% (active). For the same compound, the growth inhibition was 100% (active) in test [3] (setting [7]); 99% (active) in test [3] (setting [8]); 99.5% (active) in test [3] (at 50.0 µM); 99% (active) in test [4] (setting [7]); 99% (active) in test [4] (setting [8]); 98.4% (active) in test [4] (at 50.0 µM). For the same compound, the growth inhibition in test [5] (setting [7]) was 99% (active); in test [5] (setting [8]), 99% (active); in test [5] (at 50.0 µM), 99% (active); in test [6] (setting [7]), 99% (active); in test [6] (setting [8]), 99% (active); in test [6] (at 50.0 µM) it was 99.2% (active).
For the compound `O=[N+]([O-])c1c[nH]c2ncnc(SCc3ccccc3)c12`, the growth inhibition in test [1] (setting [7]) is 98% (active); in test [1] (setting [8]), 98% (active); in test [1] (at 50.0 µM), 100% (active); in test [2] (setting [7]) it was 99% (active); in test [2] (setting [8]), 99% (active); in test [2] (at 50.0 µM), 99.3% (active). The growth inhibition was 99% (active) in test [3] (setting [7]); 99% (active) in test [3] (setting [8]); 99.2% (active) in test [3] (at 50.0 µM); 86% (active) in test [4] (setting [7]); 99% (active) in test [4] (setting [8]); 94.3% (active) in test [4] (at 50.0 µM). For the same compound, the growth inhibition is 97% (active) in test [5] (setting [7]); 99% (active) in test [5] (setting [8]); 98.7% (active) in test [5] (at 50.0 µM); 98% (active) in test [6] (setting [7]); 98% (active) in test [6] (setting [8]); 98.9% (active) in test [6] (at 50.0 µM).
Take `CCC(C)(C[NH-])C[NH-].[Cl][Pt+2][Cl]`: the growth inhibition was 13% in test [1] (setting [7]); 27% in test [1] (setting [8]); 28% in test [1] (at 50.0 µM); 19% in test [2] (setting [7]); 28% in test [2] (setting [8]); 45.9% in test [2] (at 50.0 µM). Also, the growth inhibition is 18% in test [3] (setting [7]); 28% in test [3] (setting [8]); 3.9% in test [3] (at 50.0 µM); 26% in test [4] (setting [7]); 34% in test [4] (setting [8]); 10.4% in test [4] (at 50.0 µM). Besides, the growth inhibition in test [5] (setting [7]) is 11%; in test [5] (setting [8]) it was 28%; in test [5] (at 50.0 µM) it was -14.7%; in test [6] (setting [7]) it was 25%; in test [6] (setting [8]), 42%; in test [6] (at 50.0 µM), -17.6%.
In the case of `CC(C)c1ccc(N2C(=O)C=CC2=O)cc1`, the growth inhibition in test [1] (setting [7]) is 98% (active); in test [1] (setting [8]) it was 97% (active); in test [1] (at 50.0 µM), 99.7% (active); in test [2] (setting [7]), 98% (active); in test [2] (setting [8]) it was 99% (active); in test [2] (at 50.0 µM), 99.7% (active). Also, the growth inhibition in test [3] (setting [7]) is 95% (active); in test [3] (setting [8]), 98% (active); in test [3] (at 50.0 µM), 99.5% (active); in test [4] (setting [7]), 91% (active); in test [4] (setting [8]), 99% (active); in test [4] (at 50.0 µM) it was 99.5% (active). Further, the growth inhibition in test [5] (setting [7]) was 98% (active); in test [5] (setting [8]) it was 98% (active); in test [5] (at 50.0 µM) it was 99.5% (active); in test [6] (setting [7]), 95% (active); in test [6] (setting [8]), 98% (active); in test [6] (at 50.0 µM) it was 99.2% (active).
On to `COC(=O)c1c(C)cccc1C1CN=NC12Cc1ccccc1C2=O` (configuration not stated), for which the growth inhibition in test [1] (setting [7]) was 24%; in test [1] (setting [8]), 32%; in test [1] (at 50.0 µM), 3.9%; in test [2] (setting [7]), 16%; in test [2] (setting [8]), 12%; in test [2] (at 50.0 µM), 6.25%. Moreover, the growth inhibition is 23% in test [3] (setting [7]); 38% in test [3] (setting [8]); 32.9% in test [3] (at 50.0 µM); 24% in test [4] (setting [7]); 16% in test [4] (setting [8]); 30.8% in test [4] (at 50.0 µM). The growth inhibition in test [5] (setting [7]) is 25%; in test [5] (setting [8]), 30%; in test [5] (at 50.0 µM) it was 19.6%; in test [6] (setting [7]), 23%; in test [6] (setting [8]), 29%; in test [6] (at 50.0 µM), -32.9%.
As for `CSC1=NSC(c2ccccc2)=C(c2ccccc2)S1`, the growth inhibition in test [1] (setting [7]) was 7%; in test [1] (setting [8]), 9%; in test [1] (at 50.0 µM) it was 7.95%; in test [2] (setting [7]), -15%; in test [2] (setting [8]), 10%; in test [2] (at 50.0 µM), -1.45%. Also, the growth inhibition in test [3] (setting [7]) was -11%; in test [3] (setting [8]), 0%; in test [3] (at 50.0 µM), 27.8%; in test [4] (setting [7]) it was 33%; in test [4] (setting [8]) it was 88% (active); in test [4] (at 50.0 µM) it was 62.5%. For the same compound, the growth inhibition in test [5] (setting [7]) is 9%; in test [5] (setting [8]), 43%; in test [5] (at 50.0 µM), 43.1%; in test [6] (setting [7]) it was 5%; in test [6] (setting [8]) it was 16%; in test [6] (at 50.0 µM), 10.2%.
`CN(Cc1cnc2nc(N)nc(N)c2n1)c1ccc(C(=O)NC(CCC(=O)O)C(=O)O)cc1C(F)(F)F` (configuration not stated): the growth inhibition in test [1] (setting [7]) was -2%; in test [1] (setting [8]) it was 76% (active); in test [1] (at 50.0 µM), 72.7% (active); in test [2] (setting [7]), 61%; in test [2] (setting [8]), 98% (active); in test [2] (at 50.0 µM), 50%. Also, the growth inhibition is -12% in test [3] (setting [7]); 62% in test [3] (setting [8]); 67.5% in test [3] (at 50.0 µM); -16% in test [4] (setting [7]); 5% in test [4] (setting [8]); 29% in test [4] (at 50.0 µM). Moreover, the growth inhibition in test [5] (setting [7]) is -19%; in test [5] (setting [8]) it was 65%; in test [5] (at 50.0 µM), 75.5% (active); in test [6] (setting [7]), 0%; in test [6] (setting [8]), 86% (active); in test [6] (at 50.0 µM) it was 56.9%.
As for `COc1cc(/C=C/C(=O)Sc2ccccc2)cc(OC)c1O`, the growth inhibition in test [1] (setting [7]) was 1%; in test [1] (setting [8]) it was 47%; in test [1] (at 50.0 µM), 74.7% (active); in test [2] (setting [7]), 0%; in test [2] (setting [8]), 58%; in test [2] (at 50.0 µM), 58.6%. The growth inhibition in test [3] (setting [7]) was -3%; in test [3] (setting [8]), 60%; in test [3] (at 50.0 µM), 59.2%; in test [4] (setting [7]), 2%; in test [4] (setting [8]), 38%; in test [4] (at 50.0 µM) it was 75.7% (active). The growth inhibition is 2% in test [5] (setting [7]); 70% (active) in test [5] (setting [8]); 51% in test [5] (at 50.0 µM); -2% in test [6] (setting [7]); 58% in test [6] (setting [8]); 50.6% in test [6] (at 50.0 µM).
Take `BrC1CCCCCC1`: the growth inhibition in test [1] (setting [7]) is 2%; in test [1] (setting [8]) it was 10%; in test [1] (at 50.0 µM) it was 51.9%; in test [2] (setting [7]), 3%; in test [2] (setting [8]), 16%; in test [2] (at 50.0 µM), 34.5%. The growth inhibition in test [3] (setting [7]) is 1%; in test [3] (setting [8]), 22%; in test [3] (at 50.0 µM) it was 57.4%; in test [4] (setting [7]) it was 6%; in test [4] (setting [8]), 14%; in test [4] (at 50.0 µM), 27.4%. In addition, the growth inhibition in test [5] (setting [7]) is 5%; in test [5] (setting [8]), 35%; in test [5] (at 50.0 µM) it was 37%; in test [6] (setting [7]) it was 6%; in test [6] (setting [8]), 24%; in test [6] (at 50.0 µM) it was 81.7% (active).
